Structures are written as SMILES. This is part of a sample that, as a whole, favours compounds with a hit. Of some 83,000 tested, about 20% had one in any assay.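 Step 1: grow cells in 96-well plates. Step 2: add test compound at a single concentration. Step 3: incubate 48 h. Step 4: record percent growth.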 Calls of active or inactive are those of the source.

The experiment concerns M14 melanoma. Description: NCI-60 one-dose screen, 48 h (100 = growth as untreated, 0 = no growth, -100 = all killed). The settings on record: 10 µM unless noted. Here is the method: Growth inhibition of the M14 human tumor cell line is measured as a screen for anti-cancer activity. Cells are grown in 96 well plates and exposed to the test compound for 48 hours. Compounds are tested at a single concentration, which is 10^-5 M for most compounds. The reported endpoint is percent growth (GI% or GIPRCNT), where numbers from 0 - 100% represent growth inhibition, and numbers from -100% - 0 represent cell death. For example, a value of 40 represents 60% growth inhibition. A value of 0 means no net growth occurred over the course of the experiment. A value of -40 indicates 40% of cells at the beginning of the experiment died by the end of the experiment. A value of -100 means all cells are dead at the end of the experiment.
NCI-60 Human Tumor Cell Lines Screen was performed using the standard one-dose NCI protocol, which is described in more detail at https://dtp.cancer.gov/discovery_development/nci-60/default.htm.
Compounds with GIPRCNT values below 10 were considered active. Activity score was based on GIPRCNT using the following formula: […]
Score is 0 for GIPRCNT values of 100 or above, 50 for GIPRCNT values of 0, and 100 for GIPRCNT values of -100.
Regarding `CSc1nc2ccccc2cc1/C=C1/C=C(c2ccccc2)NC1=O`, the growth was 66.8% (inactive).

For the molecule `CC(=O)Oc1ccc(/C(=C(\C)c2ccc(Cl)cc2)c2ccc(OCCN3CCCCC3)cc2)cc1`, the growth is -35.1% (active).

On to `COc1cc2c(cc1OC)C(C)N(S(N)(=O)=O)CC2` (stereo not given), for which the growth was 91.8% (inactive).

For the molecule `COc1ccc(-c2cc(-c3cc(OC)c(OC)c(OC)c3)c(C#N)c(=O)n2CCCCC(=O)NO)cc1`, the growth is 56.9% (inactive).

On to `COc1cc2ncnc(Nc3ccc(S(=O)(=O)Nc4cc(C)on4)cc3)c2cc1OCCCN1CCN(c2ccc(F)cc2)CC1`, for which the growth was 108% (inactive).

Turning to `CCN(CC)Cc1cc(C=C2C(=O)NC(=S)NC2=O)cc(OC)c1O`, the growth was 108% (inactive).

On to `N#CSc1c[nH]c2cccc(/C=C/C(=O)/C=C(/C=C/c3cccc4[nH]cc(SC#N)c34)OB(F)F)c12`, for which the growth is -40.9% (active).

`N#CC1=C(N)Oc2c(ccc3ccccc23)C1c1ccccc1` (stereo not given): the growth is 3.13% (active).

For `Clc1ccc2c(NC3CCC(N4CCOCC4)CC3)ccnc2c1` (stereo not given), the growth is 84% (inactive).

As for `CC(=O)Oc1ccc(N2C(=O)C(Cl)=C(Nc3cccc(C(F)(F)F)c3)C2=O)cc1`, the growth is 105% (inactive).

As for `CCN1CCN(C(=O)[C@]23CCC(C)(C)C[C@@H]2C2=CC[C@@H]4[C@@]5(C)CCC(=O)C(C)(C)[C@@H]5CC[C@@]4(C)[C@]2(C)CC3)CC1`, the growth is 57.1% (inactive).

Consider `CC1OC(n2c3ccccc3c3c4c(c5c6ccccc6[nH]c5c32)C(=O)N(CCN2CCCC2)C4=O)CC(O)C1O` (stereo not given), for which the growth was 38.6% (inactive).

On to `O=c1c2cnn(-c3ccccc3)c2n2c(CN3CCOCC3)nnc2n1-c1ccccc1`, for which the growth is 98.2% (inactive).

For `CC(C)c1ccc(Cc2cnc(NC(=O)c3cc(Br)cs3)s2)cc1`, the growth was 15.8% (inactive).

As to `CNC(=O)c1[nH]cc(-c2ccc(OC)cc2)c1-c1cc(OC)c2c(c1OC)OCO2`, the growth was 101% (inactive).

`O=C(Nc1nc2ccccc2s1)c1ccc(F)cc1`: the growth was 110% (inactive).

Consider `CC(C)COc1nc2c(c(=O)n(C)c(=O)n2C)n1C`, for which the growth was 108% (inactive).

On to `Cc1ccc(NC(=O)Cn2cc(CN3CCN(c4ccnc5cc(Cl)ccc45)CC3)nn2)cc1`, for which the growth is 103% (inactive).

`COc1ccc(C2=Nc3c(N)nc(N)nc3NC(c3cccc(Nc4ccnc5cc(C(F)(F)F)ccc45)c3)C2)cc1` (stereo not given): the growth was 67.2% (inactive).

`COC(=O)C1Cc2ccccc2CN1C(=O)c1ccc2c(c1)Cc1ccccc1-2` (stereo not given): the growth is 30.9% [50 µM] (inactive).

For `O=S(=O)(NCCNc1nccc(-c2c(-c3ccc(F)c(O)c3)nc3occn23)n1)c1ccc(Cl)cc1`, the growth was 26.6% (inactive).

On to `COc1ccc(\C=N/N=C(N)/C(N)=N\N=C/c2ccc(OC)cc2)cc1`, for which the growth was 111% (inactive).

For the molecule `COC(CC(F)F)c1cn(S(=O)(=O)c2ccc(C)cc2)c2ccccc12` (stereo not given), the growth was 7.65% (active).

Regarding `COc1ccc(/C=C/C(=O)c2ccc(Nc3ccnc4cc(Cl)ccc34)cc2)cc1`, the growth is 87.8% (inactive).

For `CNC(=O)c1ccccc1Oc1nc(Nc2cc(OC)c(OC)c(OC)c2)ncc1Br`, the growth is 47.7% (inactive).

On to `NC(Cc1ccc(O)c([N+](=O)[O-])c1)C(=O)O` (stereo not given), for which the growth is 101% (inactive).

Consider `O=c1scc(-c2ccc(C(F)(F)F)cc2)s1`, for which the growth is 104% (inactive).

On to `CCN(CC)c1ccc(\C=N/N=C(N)/C(N)=N\N=C/c2ccc(N(CC)CC)cc2)cc1`, for which the growth was 110% (inactive).

With `O=C(c1ccccc1)c1ccc(C2CCCCC2)cc1`, the growth was 96.8% (inactive).

As for `CCN(CC)CCn1c2ccc(O)cc2c2sc3cc(O)ccc3c(=O)c21`, the growth was 19.6% (inactive).

Consider `CCCNC(=O)Nc1ccc2cc3ccc(NC(=O)NCCC)cc3nc2c1`, for which the growth was 89.1% (inactive).

On to `CCOc1nc(-c2ccccc2)cc2c(O)c(C(=O)N/N=C/c3ccccc3)[nH]c(=O)c12`, for which the growth is 118% (inactive).

With `COc1ccccc1N1CCCCC1`, the growth is 101% (inactive).

Consider `CCNCCNc1cc(-c2ccc(C(F)(F)F)cc2)c(C#N)c2nc3ccccc3n12`, for which the growth is -82.5% (active).

For `O=C(OC(CO)C(=O)NC12CC3CC(CC(C3)C1)C2)c1ccc(Cl)cc1` (stereo not given), the growth is 97.6% (inactive).

Turning to `Cc1ccc(C)n1-c1ccccc1-n1c(C)ccc1C`, the growth is 112% (inactive).

For the molecule `CSc1nc2ccccc2cc1/C=[N+](\[O-])c1ccccc1`, the growth is 27.6% (inactive).

With `O=c1[nH]c(-c2ccccc2)nc2sc3cc(O)ccc3c12`, the growth was 75.2% (inactive).

As to `Cc1cc(=O)n(C(=O)Nc2ccccc2Cl)c2cc(O)ccc12`, the growth is 96.4% (inactive).

As to `CN(c1cc2ncc(=O)[nH]c2cc1NC(N)=NCc1ccc(Cl)cc1)C1CCCCC1`, the growth was 40.1% (inactive).
